Source: PubChem BioAssay (National Center for Advancing Translational Sciences (NCATS))
In the library only some 8.7% were active in any assay of this set; here they are far more common.
G9a block – G9a (human) methyltransferase inhibition | Q96KQ7 | hit rate 8.8% among 350,000 | G9a H3K9 monomethylation, AlphaScreen, 2 h | Potency, µM (series often up to 102 µM), without a hit: at the top dose activity, negative = inhibition, most hits filed as inhibitors; also: % is scaled to controls: 0 for no effect and ±100 for the full control effect; nearly all actives have a fitted effect of over 75% in size
Target sequence (Q96KQ7 913-1193 limits assumed): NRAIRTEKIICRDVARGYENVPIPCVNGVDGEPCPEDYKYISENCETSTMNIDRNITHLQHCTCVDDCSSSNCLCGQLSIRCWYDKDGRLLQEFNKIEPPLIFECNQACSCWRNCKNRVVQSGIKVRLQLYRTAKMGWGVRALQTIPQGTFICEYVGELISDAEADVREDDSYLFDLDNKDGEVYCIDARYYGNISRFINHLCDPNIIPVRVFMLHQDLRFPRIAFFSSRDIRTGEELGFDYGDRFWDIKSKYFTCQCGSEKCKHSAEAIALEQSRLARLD
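Chemiluminescent proximity detection of H3K9 monomethylation, read after 10 min bead incubation in the dark. Reaction: 20 nM G9a, 500 nM biotin-H3K9 peptide, 20 uM SAM cofactor, 2 h, room temperature, following 15 min enzyme-compound preincubation.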
Sfp PPTase inh – Sfp phosphopantetheinyl transferase inhibition. Q9F4F7. Biochemical Sfp PPTase activity, qHTS. Potency, µM, inactives show largest response in the series, negative = inhibition, usual class: inhibitors. hit rate 3.5% among 310,000;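 also: the enzyme is Sfp with the accession as filed and its product quenches rhodamine fluorescence; 0% = enzyme reaction without inhibitor and -100% = no enzyme wells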
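Buffer: 50 mM Hepes-Na pH 7.6, 10 mM MgCl2, 0.01% Nonidet P-40, 0.01% BSA. Enzyme 15 nM, pre-exposed to compound 15 min; substrates then added and fluorescence change tracked over 30 min.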
BAZ2B inh – blocks human BAZ2B. Q9UIF8. AlphaScreen BAZ2B-H3K14Ac peptide displacement. Potency, µM (series often up to 114 µM), inactives show at the highest dose activity change, negative = inhibition, actives largely listed as inhibitors. hit rate 4.4% among 360,000. AID 504333; also: % is scaled to controls: 0 for no effect and ±100 for the full control effect; nearly all actives have a fitted effect of over 60% in size
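BAZ2B (50 nM) with biotin-H3(5-23)K14Ac peptide (50 nM) in PBS pH 7.4, 0.01% Tween-20, preformed 30 min, then compound 30 min at room temperature; top concentration 110uM. AlphaScreen streptavidin donor/nickel chelate acceptor beads (10 ug/mL final), 20 min dark, signal read.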
HP1b chromo inh – blocks HP1-beta chromodomain binding to methylated histone tails; AlphaScreen HP1-beta / biotin-H3K9me3 peptide binding; Potency, µM (doses to about 114 µM), without a hit: top-dose activity change, negative = inhibition, usual class: inhibitors; hit rate 0.56% among 390,000; AID 540317; also: nearly all actives have a fitted effect of over 70% in size
Target sequence (P83916 whole entry, looked up): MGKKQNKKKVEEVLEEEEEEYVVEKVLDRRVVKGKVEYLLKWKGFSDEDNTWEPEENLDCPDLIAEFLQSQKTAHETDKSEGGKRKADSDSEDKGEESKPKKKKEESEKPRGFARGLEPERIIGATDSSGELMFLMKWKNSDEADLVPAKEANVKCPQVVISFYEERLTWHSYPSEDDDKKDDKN
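Compound inhibition of the preformed complex between 50 nM HP1-beta and 50 nM biotinylated H3K9me3 peptide was read by AlphaScreen. Buffer was PBS pH 7.4 with 0.01% Tween-20. Incubations ran 30 min at room temperature, with 10 ug/mL donor/acceptor beads.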
JMJD2A Tudor – blocks the human JMJD2A Tudor domain; O75164; hit rate 4.4% among 390,000; Potency, µM (series often up to 114 µM), inactives show at the highest dose activity change, negative = inhibition, hits mostly inhibitors; AlphaScreen JMJD2A-Tudor / H3K4me3 peptide binding; also: % is scaled to controls: 0 for no effect and ±100 for the full control effect; nearly all actives have a fitted effect of over 50% in size
ALOX12 inh – ALOX12 (human) lipoxygenase inhibition; P18054; purified 12hLO, xylenol orange hydroperoxide absorbance; Potency, µM (top dose mostly 108 µM), for inactives: at the top dose activity change, negative = inhibition, actives largely listed as inhibitors; hit rate 1.1% among 580,000; AID 1671190; also: % is scaled to controls: 0 for no effect and ±100 for the full control effect
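Purified human 12hLO at 150 nM in 25 mM Hepes, 0.01% Triton X-100, pH 7.0, preincubated 15 min at room temperature with compound. Reaction started with 40 uM arachidonic acid, 30 min at room temperature. Hydroperoxide measured by Fe-xylenol orange, 573/405 nm absorbance ratio.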
* hit, by the source's call; ? = inconclusive; . = no result given; ! = repeats disagree; [ ] = remark or other dose. Calls follow the shape of the dose curve; as a rule, active = well fitted curve in the direction sought with a large enough effect; inconclusive = small, poorly fitted or top-dose-only effect, or another doubt; inactive = no such curve, though single readings can be large; an effect the other way counts as inactive or inconclusive. Potency is read from the fitted curve at half-maximal effect.

SMILES	G9a block	Sfp PPTase inh	BAZ2B inh	HP1b chromo inh	JMJD2A Tudor	ALOX12 inh
CCN(CC)c1ccc(/C=C2\C(=O)NC(=S)N(C)C2=O)o1	12%[12.7 µM]	-10%	?	-8%	-26%	?
C=CCN1CC[C@]23c4c5ccc(O)c4O[C@H]2C(=O)CC[C@@]3(O)[C@H]1C5	40µM*!	10%	35%	20%	-26%	2%
O=C(O)Cc1cccnc1C(=O)O	?	16µM*	.	.	.	5%
COc1ccc(CNc2oc(-c3cccc4ccccc34)nc2P(=O)(OC)OC)cc1	0%	50µM*	.	90%	41%	-25%
N#Cc1cccc(NC(=O)NC[C@H]2C[C@@H]3CCN2C[C@@H]3CN2CCCCC2)c1	.	.	.	.	.	4%[176 µM]
CC(C)(O)c1cn(C[C@H]2C[C@@H]3CCN2C[C@@H]3C(=O)Nc2ccccc2)nn1	.	.	.	.	.	6%[176 µM]
COc1cccc(-n2c(/C=C/c3ccc(O)c(O)c3)nc3ccccc3c2=O)c1	45µM*	-10%	?	-17%	?	32µM*
CCn1cc(C(=O)N(C)CC(=O)NC(C)(C)C)c2ccccc21	.	.	.	.	.	14%
CCCCCCN1CCN(c2ccccc2Cl)CC1	6%	-15%	71µM*	-19%	56µM*	?
CN1CCC(N2C[C@@H]3C[C@H](C2)c2c(NC(=O)c4ccccn4)ccc(=O)n2C3)CC1	.	.	.	.	.	78%[176 µM]
CC(C)N(C(=O)CN1CC=C(c2c[nH]c3ccccc23)CC1)C(C)C	.	.	.	.	.	-7%
C=CCn1c(C2CC2)n[nH]c1=S	45µM*	-23%	-24%	40%	?	?
C=C[C@H]1CN2CC[C@H]1C[C@@H]2CNCc1ccc(-c2ccccc2)cc1	.	.	.	.	.	-15%[176 µM]
Cc1[nH]c2ccc(OC(F)(F)F)cc2c1CCNCc1ccc(Cl)cc1	?	-28%	50µM*	?	13µM*	?
Cc1cc(OCC(=O)NCc2cccnc2)c2c3c(c(=O)oc2c1)CCCC3	4%	18%	-23%	22%	-16%	1%
CC(=O)Nc1ccc2c(c1)CC1(C(=O)N(C)C(=O)N(C)C1=O)C1CCCN21 (stereo not given)	35µM*	-12%	-6%	61%	-7%	27%
C#C[C@H]1CN2CC[C@H]1C[C@@H]2COC(=O)Nc1ccc(OC(F)(F)F)cc1	.	.	.	.	.	45%[176 µM]
O=C(Cc1ccccc1)N1CCN(Cc2ccc(F)cc2)CC1	.	-23%	79µM*	?	10µM*	22%
C=CCN1CC[C@]23c4c5ccc(O)c4O[C@@H]2/C(=N/N=C2\CC[C@@]4(O)C6Cc7ccc(O)c8c7[C@@]4(CCN6CC=C)[C@@H]2O8)CC[C@@]3(O)C1C5	13µM*!	.	.	.	.	.
CCN(CC)CCNC(=O)c1c(O)c2ccccc2n(Cc2ccccc2)c1=O	?	2%	-37%	-8%	79µM*	-5%
O=C(Nc1ccc(=O)n2c1[C@@H]1C[C@@H](CN(C(=O)NC3CCCCC3)C1)C2)c1ccco1	.	.	.	.	.	-6%[176 µM]
COCCn1c(C)cc(C(=O)N2[C@H]3CC[C@@H]2c2cnc(-c4ccc(F)cc4)nc2C3)c1C	.	.	.	.	.	14%
CN1CCN(c2ccc([N+](=O)[O-])cc2Cl)CC1	.	11%	-9%	31%	-14%	0%
COc1ccc(CN2CCN(Cc3ccccc3)CC2)c(OC)c1	14%[59 µM]	7%	?	1%	?	-21%
COc1cc2c(cc1O)C(Cc1ccc(O)cc1)NCC2 (stereo not given)	79µM*	-4%	-29%	36%	-13%	25%
ClC1=CCC2CN(CCN3CCCCC3)CC2C1 (stereo not given)	79µM*	19%	5%	23%	-8%	-16%
COc1cc(CNCCc2ccc3c(c2)OCO3)cc(OC)c1OC	5µM*	-19%	56µM*	?	0.79µM*	?
